C diff HTS – blocks growth of Clostridium difficile | Clostridium difficile clinical isolate growth, OD600, 24 h; stronger effect = lower value | growth activity, negative = inhibition, % at 16 µg/mL (by protocol) | 86,000 tested, 0.25% active;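 active means mean growth activity at or below -80% and every replicate also at or below -80%; inconclusive means mean at or below -80% but some replicate above -80%; inactive means mean growth activity above -80%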;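 further: 0% = DMSO wells and -100% = levofloxacin 16 µg/mL wells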
Pf Dd2 growth – blocks growth of Plasmodium falciparum Dd2 parasites; 94,000 tested, 2.3% active; activity change, % at 10 µM; P. falciparum Dd2 growth, SYBR Green, 72 h; stronger effect = lower value; AID 1159554; in the data active means activity change below about -80%; inconclusive means no clear call, values can overlap the other calls
T cruzi growth-1 – T. cruzi proliferation inhibition | T. cruzi beta-gal in NIH3T3, GalScreen luminescence, 90 h | inhibition, % at 8.34 µM | 77,000 tested, 5.9% active | AID 624255;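 active means mean inhibition above about 93%, with at least 55% of replicates each passing it, limit read from the data, passing the limit was not always enough; inconclusive means only one of those two conditions holds; inactive means neither condition holds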
T cruzi growth-2 – inhibitors of T. cruzi proliferation. shares compounds with T cruzi growth-1. T. cruzi beta-gal in NIH3T3, GalScreen luminescence, 90 h. inhibition, % at 8.35 µM. 5,600 tested, 72% active. AID 651739;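 active means mean replicate inhibition above about 95% and at least 55% of replicates individually reaching it, limit read from the data; inconclusive means only one of the two criteria is met; inactive means neither criterion is met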
T cruzi growth-3 – inhibitors of T. cruzi proliferation | shares compounds with T cruzi growth-1 | T. cruzi beta-gal in NIH3T3, GalScreen luminescence, 90 h | inhibition, % at 2.09 µM | 5,600 tested, 21% active | AID 651740;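 active means mean inhibition above about 95%, with at least 55% of replicates also reaching it, limit read from the data; inconclusive means meets just one of the two conditions; inactive means meets neither condition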;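 further: plate controls were neutral control median for no effect and positive control median for full effect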
3T3 cytotox – kills mouse NIH/3T3 fibroblasts; 5,600 tested, 14% active; NIH/3T3 viability, CellTiter-Glo ATP luminescence, 90 h; shares compounds with T cruzi growth-1; cytotoxicity (signal decrease), % at 8.35 µM;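 active means mean signal decrease across replicates above about 35% based on untreated-well scatter, with enough replicates individually passing, limit read from the data; inconclusive means no rule stated though some were filed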;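 further: 0% = median of neutral control wells and 100% = median of positive control wells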
3T3 cytotox 2 – cytotoxicity in mouse NIH/3T3 fibroblasts | shares compounds with T cruzi growth-1 | 5,600 tested, 56% active | inhibition, % at 24.9 µM | NIH/3T3 viability, CellTiter-Glo ATP luminescence, 90 h | AID 651744;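 active means mean loss of cell viability signal at or above a set limit, and enough replicates individually reaching it; inconclusive means meets only the mean limit or only the replicate share; inactive means meets neither condition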;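 further: 0% = median of neutral control wells and 100% = median of positive control wells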
Starred values were filed as active, the others as inactive; u = inconclusive; x = no result given; ! = not confirmed by another sample. Compounds with a hit are over-represented: about 6.8% of the library has one in this group of screens.

SMILES	C diff HTS	Pf Dd2 growth	T cruzi growth-1	T cruzi growth-2	T cruzi growth-3	3T3 cytotox	3T3 cytotox 2
CCCNC(=O)[C@H]1[C@H](CO)[C@H]2Cn3c(ccc(-c4ccccc4F)c3=O)[C@@H]1N2S(C)(=O)=O	1	-1	9	x	x	x	x
C[C@H](CO)N1C[C@H](C)[C@@H](CN(C)Cc2ccc(C(F)(F)F)cc2)Oc2c(NC(=O)Nc3ccc(C(F)(F)F)cc3)cccc2C1=O	34	19	41	x	x	x	x
COc1ccccc1S(=O)(=O)N(C)C[C@@H]1Oc2cc(C#CCC(C)C)ccc2S(=O)(=O)N([C@@H](C)CO)C[C@H]1C	8	-89*	u	97*	108*	24	41*
CN(C)CC#Cc1ccc([C@H]2[C@@H](CO)N3CCCCN(C(=O)Nc4ccccc4F)C[C@@H]23)cc1	-1	5	33	x	x	x	x
CCS(=O)(=O)N1CC2(CN(C(=O)NC(C)C)[C@H](CO)c3c2c2ccc(OC)cc2n3C)C1	1	33	x	x	x	x	x
CC(C)NC(=O)Nc1ccc2c(c1)CC(=O)N([C@@H](C)CO)C[C@@H](C)[C@H](CN(C)C(=O)Nc1ccc(F)cc1)O2	0	-1	28	x	x	x	x
C[C@@H]1CN([C@@H](C)CO)S(=O)(=O)c2ccc(C#Cc3ccccc3F)cc2O[C@@H]1CN(C)C(=O)Cc1cccnc1	-4	-48	u	102*	41	33	70*
CC(C)C#Cc1ccc([C@@H]2[C@@H](CO)N3C(=O)CN(C(=O)Cc4ccccc4)C[C@H]23)cc1	-5	-11	x	x	x	x	x
C[C@H]1CCCCO[C@H](CN(C)C(=O)NC2CCCCC2)[C@@H](C)CN([C@@H](C)CO)C(=O)c2cc(NC(=O)Nc3ccccc3)ccc2O1	-6	-48	92	x	x	x	x
C[C@H](CO)N1C[C@H](C)[C@H](CN(C)Cc2ccc(-c3ccccc3)cc2)Oc2c(NS(=O)(=O)c3cccs3)cccc2C1=O	15	-19	97*	87	30	15	13
CO[C@H]1CN(C)C(=O)c2cc(NS(C)(=O)=O)ccc2OC[C@@H](C)NC[C@H]1C	-6	25	x	x	x	x	x
C[C@@H]1CN([C@H](C)CO)C(=O)CCCn2cc(nn2)CO[C@@H]1CN(C)C(=O)CCC(F)(F)F	-6	-12	u	46	56	1	0
O=C(c1ccccn1)N1CC[C@@H]2[C@H](CO)Nc3ccc(-c4ccccc4F)cc3[C@@H]21	-18	-5	84	x	x	x	x
CC(C)C#Cc1cnc2c(c1)C(=O)N([C@H](C)CO)C[C@H](C)[C@H](CN(C)C(=O)Nc1ccc(F)cc1)O2	14	-18	116*	-51	28	15	86*
COc1ccc(S(=O)(=O)N(C)C[C@@H]2Oc3ccc(NC(=O)c4ccncc4)cc3CC(=O)N([C@H](C)CO)C[C@H]2C)cc1	2	44	36	x	x	x	x
C[C@@H]1CN([C@H](C)CO)S(=O)(=O)c2ccc(C#Cc3ccccc3)cc2O[C@H]1CN(C)S(C)(=O)=O	-9	-69	61	x	x	x	x
Cc1cccc(-c2ccc([C@@H]3[C@@H](CO)N4CCCCN(CCC(F)(F)F)C[C@H]34)cc2)c1	49	-76	84	x	x	x	x
COc1ccc(S(=O)(=O)N(C)C[C@@H]2OCCCC[C@H](C)Oc3ccc(NS(=O)(=O)c4ccccc4)cc3C(=O)N([C@@H](C)CO)C[C@@H]2C)cc1	-8	x	68	x	x	x	x
COCC(=O)Nc1ccc2c(c1)C(=O)N(C)C[C@@H](OC)[C@@H](C)CN(C(=O)NC(C)C)[C@H](C)CO2	x	39	40	x	x	x	x
CNC(=O)C[C@@H]1CC[C@@H]2[C@@H](COc3ccc(NC(=O)C4CC4)cc3C(=O)N2C)O1	-3	5	-4	x	x	x	x
C[C@@H]1CN([C@@H](C)CO)C(=O)c2cc(C3=CCCCC3)cnc2O[C@@H]1CN(C)C(=O)Cc1ccccc1	12	x	89	x	x	x	x
N#C[C@@H]1[C@H](c2ccc(-c3ccc(F)cc3)cc2)[C@@H](CO)N1C(=O)Cc1ccccc1	15	-8	64	x	x	x	x
Cc1ccc(S(=O)(=O)N2C[C@H](O)COC[C@@H]3O[C@@H](CC(=O)N[C@@H]4CCN(Cc5ccccc5)C4)CC[C@H]32)cc1	x	-25	13	x	x	x	x
N#C[C@H]1[C@H](c2ccc(C3=CCCC3)cc2)[C@H](CO)N1c1nc(-c2ccccc2)cs1	12	2	57	x	x	x	x
C[C@H](CO)N1C[C@H](C)[C@H](CN(C)S(=O)(=O)c2cccs2)Oc2ncc(C#Cc3cccc(F)c3)cc2C1=O	0	-39	98*	110*	69	2	5
SMILES	C diff HTS	Pf Dd2 growth	T cruzi growth-1	T cruzi growth-2	T cruzi growth-3	3T3 cytotox	3T3 cytotox 2
Cc1ccc(S(=O)(=O)N(C)C[C@@H]2Oc3cc(C#CC4CCCC4)ccc3S(=O)(=O)N([C@@H](C)CO)C[C@H]2C)cc1	15	-69	127*	101*	99*	46*	77*
C[C@@H](NC(=O)C[C@@H]1C[C@@H]2c3cc(NC(=O)c4cccnc4)ccc3O[C@@H]2[C@@H](CO)O1)c1ccccc1	x	-22	51	x	x	x	x
C/C=C/c1ccc([C@H]2[C@@H](C#N)N(c3nc(CC)cs3)[C@@H]2CO)cc1	2	-47	u	101*	23	1	6
CC(C)NC(=O)N[C@H]1CC[C@H](CCn2cc(-c3ccc(F)cc3)nn2)O[C@@H]1CO	x	-15	-88	x	x	x	x
CCC(=O)N1CCC2(CC1)CN(C(=O)CN1CCOCC1)[C@H](CO)c1c2c2ccc(OC)cc2n1C	-1	15	x	x	x	x	x
CNC[C@@H]1Oc2cc(C#Cc3ccncc3)ccc2S(=O)(=O)N([C@@H](C)CO)C[C@H]1C	x	24	x	x	x	x	x
CCCC(=O)Nc1ccc2c(c1)C(=O)N(C)[C@H]1CC[C@H](CC(=O)Nc3cccc(F)c3)O[C@@H]1CO2	10	-3	x	x	x	x	x
COc1ccc(S(=O)(=O)Nc2cccc3c2O[C@@H](CN(C)S(C)(=O)=O)[C@@H](C)CN([C@H](C)CO)C3=O)cc1	4	18	9	x	x	x	x
C[C@@H]1CN([C@@H](C)CO)C(=O)c2cccc(NC(=O)CCCCCC(=O)Nc3ccccc3N)c2O[C@@H]1CN(C)S(=O)(=O)c1ccc(Cl)cc1	-8	-93*	98*	103*	82	-13	11
COc1ccc2c3c([nH]c2c1)[C@@H](CO)N(Cc1cccnc1)CC31CCN(C(=O)c2cccnc2)CC1	5	-16	x	x	x	x	x
